About 83,000 compounds went through this panel and 20% of them were active in at least one assay; those are over-represented in the sample as a whole.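 The test compound was applied at a single concentration to cells in 96-well plates for 48 hours, and percent growth was recorded.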 Unmarked numbers belong to inactive results. Active and inactive are the calls of the source. How the source made its calls: active means growth percent below 10; inactive means the rest.

Some test systems named below: NCI-H23 lung; NCI-H226 lung; NCI-H322M lung; HOP-62 NSCLC; NCI-H460 lung; NCI-H522 lung; A549/ATCC NSCLC; 786-0 renal; COLO 205 colon; HOP-92 NSCLC.
Assay in all cases: NCI-60 one-dose screen, 48 h (100 = growth as untreated, 0 = no growth, -100 = all killed)
Holding throughout (settings): 10 µM

Take `Nc1ccc(N=Nc2ccc(O)cc2)c(N)n1`: the growth in the test on NCI-H23 lung is 91.2%; with NCI-H226 lung it was 75.8%; in the test on NCI-H322M lung, 97.4%; with HOP-62 NSCLC, 99.7%; in the test on NCI-H460 lung, 84.1%; with NCI-H522 lung, 47%. In addition, the figures for the growth in the test on A549/ATCC NSCLC, in the test with 786-0 renal and with COLO 205 colon were 69.2%, 65.3% and 109%, respectively.

On to `CC(C)(C)n1nc(C2CC2)c(Br)c1NC(=O)c1ccccc1F`, for which the growth in the test with NCI-H23 lung is 117%; in the test on NCI-H226 lung, 102%; in the test on NCI-H322M lung, 98.3%; in the test with HOP-62 NSCLC, 92.5%; in the test on NCI-H460 lung, 102%; with A549/ATCC NSCLC, 93%. Further, the growth with 786-0 renal is 99.6%; in the test with COLO 205 colon, 104%.

With `CC1=CC(C)(C)NC(=S)N1c1ccc(S(=O)(=O)O)c2cccc(S(=O)(=O)O)c12`, the growth in the test on NCI-H23 lung was 101%; with NCI-H226 lung, 100%; in the test with NCI-H322M lung, 127%; in the test on HOP-62 NSCLC, 99.5%; with NCI-H460 lung, 110%; in the test on A549/ATCC NSCLC it was 106%. Further, the growth in the test with 786-0 renal is 112%; in the test with COLO 205 colon, 102%.

For the compound `CCOC(=O)C/C(C)=N\O`, the growth in the test on NCI-H23 lung is 100%; in the test with NCI-H226 lung, 98.4%; in the test on NCI-H322M lung, 97.9%; with HOP-62 NSCLC, 90.2%; with NCI-H460 lung it was 106%; with A549/ATCC NSCLC, 95.6%. Also, the growth with 786-0 renal is 96.1%; with COLO 205 colon, 104%.

Consider `OCc1cccc2ccccc12`, for which the growth in the test on NCI-H23 lung is 101%; in the test on NCI-H226 lung, 112%; with NCI-H322M lung it was 121%; in the test with HOP-62 NSCLC, 104%; in the test on NCI-H460 lung, 112%; in the test on A549/ATCC NSCLC, 108%. In addition, the results for the growth with 786-0 renal and with COLO 205 colon were 109% and 114%, respectively.

On to `S=c1[nH]ccn1-c1ccccc1Cl`, for which the growth in the test with NCI-H23 lung is 112%; in the test on NCI-H226 lung, 113%; in the test on NCI-H322M lung, 133%; in the test on HOP-62 NSCLC, 112%; with NCI-H460 lung, 117%; in the test on NCI-H522 lung, -30.9% (active). Moreover, the growth with A549/ATCC NSCLC is 53.8%; with 786-0 renal, 109%; in the test on COLO 205 colon, 117%.

As to `CCC(=O)Oc1ccc(OC)cc1`, the growth was 108% in the test on NCI-H23 lung; 105% in the test with NCI-H226 lung; 95.5% in the test on NCI-H322M lung; 98% in the test on HOP-62 NSCLC; 104% in the test on NCI-H460 lung; 105% in the test with A549/ATCC NSCLC. For the same compound, the growth was 105% in the test with 786-0 renal and 110% in the test on COLO 205 colon.

`CCCCC/C=N/Nc1nc(C)cc(=O)[nH]1`: the growth with NCI-H23 lung is 98.7%; with NCI-H226 lung, 97.5%; in the test on NCI-H322M lung it was 100%; in the test with HOP-62 NSCLC it was 117%; with NCI-H460 lung it was 107%; in the test on NCI-H522 lung it was 112%. Moreover, the growth in the test with A549/ATCC NSCLC is 86.8%; in the test with 786-0 renal, 102%; in the test on COLO 205 colon it was 121%.

Consider `COC(=O)Nc1nc2ccc(C(=O)c3ccc(F)cc3)cc2[nH]1`, for which the growth was 31.8% in the test on NCI-H23 lung; 145% with NCI-H226 lung; 40.5% in the test on NCI-H322M lung; 33.1% in the test with HOP-62 NSCLC; 6% (active) in the test with NCI-H460 lung; -52.1% (active) with NCI-H522 lung. Further, the growth is 26.4% with 786-0 renal and -37.7% (active) in the test with COLO 205 colon.

Take `O=c1[nH]c(O)c(/C=C2/C=Nc3ccccc32)[nH]1`: the growth in the test on NCI-H23 lung was 101%; in the test with NCI-H226 lung, 92.1%; in the test with NCI-H322M lung it was 107%; in the test with HOP-62 NSCLC, 99.4%; in the test with NCI-H460 lung, 99.3%; in the test on A549/ATCC NSCLC, 91.3%. For the same compound, the growth is 107% in the test on 786-0 renal and 101% with COLO 205 colon.

Consider `COc1ccc(C(C)C=O)cc1` (configuration not stated), for which the growth with NCI-H23 lung is 106%; in the test on NCI-H226 lung, 111%; with NCI-H322M lung, 122%; in the test with HOP-62 NSCLC, 107%; in the test with NCI-H460 lung, 108%; with A549/ATCC NSCLC, 105%. In addition, the growth was 107% in the test on 786-0 renal and 115% with COLO 205 colon.

Regarding `Oc1ccc(Cc2ccccc2)c2cccnc12`, the growth with NCI-H23 lung was 7.91% (active); in the test on NCI-H226 lung it was 75.7%; in the test with NCI-H322M lung it was -2.54% (active); with HOP-62 NSCLC, 18.3%; in the test with NCI-H460 lung, 0.164% (active); with A549/ATCC NSCLC, 16.2%. The figures for the growth in the test on 786-0 renal and with COLO 205 colon were -1.42% (active) and 96.5%, respectively.

Regarding `CN(C)/N=C/c1ccccc1O`, the growth in the test with NCI-H23 lung is 113%; in the test on NCI-H226 lung, 98.6%; in the test on NCI-H322M lung, 89.7%; in the test on HOP-62 NSCLC, 109%; with NCI-H460 lung, 100%; in the test with NCI-H522 lung, 96.2%. The growth with A549/ATCC NSCLC was 104%; in the test with 786-0 renal it was 92.8%; with COLO 205 colon, 112%.

As for `OC(c1ccccn1)C(O)c1ccccn1` (configuration not stated), the growth in the test on NCI-H23 lung is 97.5%; in the test with NCI-H226 lung, 110%; in the test with NCI-H322M lung, 96.8%; in the test on HOP-62 NSCLC it was 104%; in the test on NCI-H460 lung, 114%; with A549/ATCC NSCLC it was 95.3%. Besides, the figures for the growth with 786-0 renal and in the test on COLO 205 colon were 99.5% and 105%, respectively.

`CC1CCCC(CC(N)=O)CC1` (configuration not stated): the growth in the test with NCI-H23 lung is 102%; with NCI-H226 lung it was 98.7%; in the test with NCI-H322M lung, 112%; in the test on HOP-62 NSCLC, 94.9%; in the test on NCI-H460 lung it was 98.8%; with NCI-H522 lung it was 88.1%. Besides, the growth is 92.8% in the test with A549/ATCC NSCLC, 110% with 786-0 renal and 107% with COLO 205 colon.

`COc1ccccc1N=Nc1c(O)ccc2cc(S(=O)(=O)O)ccc12`: the growth in the test on NCI-H23 lung is 86.8%; with NCI-H226 lung, 98.2%; in the test with NCI-H322M lung, 99.1%; with HOP-62 NSCLC, 82.7%; with HOP-92 NSCLC, 84.7%; in the test on NCI-H522 lung, 85.7%. Moreover, the growth was 100% in the test on A549/ATCC NSCLC, 107% with 786-0 renal and 104% with COLO 205 colon.

For `COC(=O)/C=C/C(=O)NC(N)=O`, the growth is 94.7% with NCI-H23 lung; 94.1% in the test on NCI-H226 lung; 107% in the test with NCI-H322M lung; 98.8% with HOP-62 NSCLC; 105% in the test on NCI-H460 lung; 103% with 786-0 renal. In the test on COLO 205 colon, the growth was 105%.

For the compound `CCOC(=O)CCCC(=O)OCC`, the growth is 97.9% with NCI-H23 lung; 104% in the test on NCI-H226 lung; 99.2% with NCI-H322M lung; 105% in the test with NCI-H460 lung; 101% with HOP-92 NSCLC; 105% in the test with NCI-H522 lung. Further, the growth in the test on A549/ATCC NSCLC is 101%; in the test with 786-0 renal, 102%; with COLO 205 colon, 101%.

For the compound `Cc1c(O)cnc2nn(-c3ccccc3)c(=N)n12`, the growth in the test on NCI-H23 lung was 102%; with NCI-H226 lung, 100%; with NCI-H322M lung, 114%; with HOP-62 NSCLC it was 98.3%; in the test with NCI-H460 lung, 103%; in the test on A549/ATCC NSCLC it was 96.1%. Also, the growth in the test on 786-0 renal was 102%; in the test on COLO 205 colon it was 123%.

Regarding `COc1ccc(C(=O)C(Br)C(Br)C(=O)O)cc1` (configuration not stated), the growth in the test with NCI-H23 lung is 99.1%; in the test on NCI-H226 lung it was 102%; with NCI-H322M lung it was 94.1%; in the test on HOP-62 NSCLC, 108%; in the test on NCI-H460 lung, 104%; with 786-0 renal, 100%. In the test on COLO 205 colon, the growth was 110%.

Regarding `O=C(O)c1ccnc(Br)c1`, the growth with NCI-H23 lung is 97.8%; in the test with NCI-H226 lung it was 92.6%; with NCI-H322M lung, 106%; in the test with NCI-H460 lung, 104%; with HOP-92 NSCLC, 96.9%; in the test with NCI-H522 lung, 105%. In addition, the growth was 102% in the test with A549/ATCC NSCLC, 102% in the test with 786-0 renal and 107% with COLO 205 colon.

As to `Sc1ccc(Nc2c3ccccc3nc3ccccc23)cc1`, the growth with NCI-H23 lung was 73%; in the test on NCI-H226 lung, 91.2%; in the test with NCI-H322M lung, 74.6%; in the test with HOP-62 NSCLC, 92.4%; in the test with HOP-92 NSCLC, 76.9%; in the test with NCI-H522 lung, 40.9%. The growth was 61% in the test with A549/ATCC NSCLC, 95.5% in the test on 786-0 renal and 38.9% in the test with COLO 205 colon.

As to `CCC(C#N)(CC)c1ccccc1`, the growth with NCI-H23 lung was 99.5%; in the test with NCI-H226 lung, 99.3%; in the test on NCI-H322M lung, 99.4%; in the test with HOP-62 NSCLC it was 92.9%; in the test with NCI-H460 lung, 104%; with A549/ATCC NSCLC, 111%. For the same compound, the growth in the test on COLO 205 colon is 106%.

With `c1ccc2c(c1)Sc1ccccc1S2`, the growth in the test on NCI-H23 lung is 99%; in the test on NCI-H226 lung, 95.9%; in the test with NCI-H322M lung, 92.5%; in the test with NCI-H460 lung, 101%; in the test with HOP-92 NSCLC, 81.8%; in the test with NCI-H522 lung, 98.6%. Further, the growth in the test on A549/ATCC NSCLC is 94.2%; with 786-0 renal it was 94.9%; in the test with COLO 205 colon it was 111%.

With `O=C(O)CSCSCC(=O)O`, the growth with NCI-H23 lung was 99.8%; in the test with NCI-H226 lung, 95.2%; with NCI-H322M lung, 108%; in the test on HOP-62 NSCLC it was 91.5%; in the test with NCI-H460 lung it was 104%; with 786-0 renal it was 103%. Also, in the test with COLO 205 colon, the growth was 100%.

For `CCCC1(c2ccccc2)NC(=O)NC1=O` (configuration not stated), the growth is 110% in the test on NCI-H23 lung; 97% in the test on NCI-H226 lung; 124% with NCI-H322M lung; 102% in the test on HOP-62 NSCLC; 109% with NCI-H460 lung; 119% with A549/ATCC NSCLC. In addition, the growth in the test on COLO 205 colon was 114%.

`O=C1OC(=O)C2C1C1(Cl)C(Cl)=C(Cl)C2(Cl)C2C(=O)OC(=O)C21` (configuration not stated): the growth was 101% in the test on NCI-H23 lung; 97.5% in the test on NCI-H226 lung; 107% in the test on NCI-H322M lung; 104% in the test with HOP-62 NSCLC; 107% with NCI-H460 lung; 102% with 786-0 renal. For the same compound, the growth in the test on COLO 205 colon is 93.9%.

Consider `Oc1ccccc1O`, for which the growth was 97.7% in the test with NCI-H23 lung; 102% in the test with NCI-H226 lung; 91.2% in the test on NCI-H322M lung; 95.9% in the test with HOP-62 NSCLC; 100% in the test with NCI-H460 lung; 78.1% with A549/ATCC NSCLC. The growth with COLO 205 colon is 93.8%.
